Screens (PubChem)
This is a sample that favours compounds with a hit; in the whole collection about 19% have one here.
HT1080NT lethal – kills 2HG-producing HT-1080-NT fibrosarcoma cells | Potency, µM (series often up to 46.1 µM), hits mostly cytotoxic | AID 686970 | HT-1080-NT fibrosarcoma viability, CellTiter-Glo ATP luminescence, 48 h | hit rate 1.6% among 360,000;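 further: NT is the 2HG producing partner of a matched IDH1 knockdown line; nearly all actives have a fitted effect of over 55% in size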
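Luminescent CellTiter-Glo readout after 48 hours of compound exposure at 37 degrees C defined viability of HT-1080-NT cells. Activity was normalized to DMSO wells and cell-free media wells; concentration-response curves were fitted and assigned curve classes.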
IL1B secr inh – blocks inflammasome-driven IL-1 beta release; THP-1 LPS/ATP IL-1B secretion, AlphaLISA, 16 h; hits give low values; activity change, % at 57.5 µM; hit rate 4.7% among 360,000; AID 743279; in the data active means activity change below about -50%; inconclusive means mostly about -30% to -49%
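Secreted IL-1B measured by AlphaLISA bead assay after 16 h compound exposure of THP-1 cells; compounds (final up to 57.5 uM) added 1 h before LPS (250 ng/mL) and ATP (1.25 mM) stimulation; lower signal means less secretion.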
DT40 TDP1 no CPT – qHTS for Inhibitors of human tyrosyl-DNA phosphodiesterase 1 (TDP1): qHTS in cells in absence of CPT. DT40 Tdp1-/- hTDP1 cells, no CPT, ATP luminescence, 48 h. Potency, µM (doses to about 46.2 µM), usual class: inhibitors. hit rate 15% among 420,000; further: nearly all actives have a fitted effect of over 55% in size
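DT40 Tdp1-/-;hTDP1 cells, no CPT (DMSO vehicle only), 400 cells/well; compounds pin-transferred; ≥48 hr, 37 °C; CellTiter-Glo 30 min RT dark, luminescence read.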
TDP1 cell CPT – DT40-hTDP1 cell growth loss with CPT; chicken DT40 Tdp1-/-;hTDP1 cells + 20 nM CPT, ATP luminescence, 48 h; Potency, µM (series often up to 46.2 µM), hits mostly inhibitors; hit rate 12% among 420,000; further: nearly all actives have a fitted effect of over 55% in size
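Cell growth measured by CellTiter-Glo luminescence after a minimum 48 h, 37 C compound exposure with 20 nM CPT in Tdp1-knockout DT40 cells stably expressing hTDP1, seeded 400/well; qHTS titration format.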
HT1080 IDH1KD tx – kills HT-1080 cells with IDH1 knockdown. HT-1080 IDH1 knockdown viability, ATP luminescence, 48 h. Potency, µM (titrated, usually from 46.1 µM), hits mostly cytotoxic. hit rate 2% among 360,000. AID 686971
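Viability of IDH1-knockdown HT-1080 fibrosarcoma cells was assessed by CellTiter-Glo after 48 h at 37 °C with titrated compound; concentration-effect curves were classified by fit quality and response size.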
ELG1 repair inh – ELG1-dependent DNA repair inhibition; HEK293T ELG1-luciferase reporter, luminescence, 16 h; DNA damage induced by 5-fluorouridine; Potency, µM (series often up to 46.1 µM), most hits filed as inhibitors; hit rate 2.3% among 330,000; further: nearly all actives have a fitted effect of over 55% in size
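In this reporter screen, reduction of luminescence relative to DMSO vehicle indicated activity. Compounds and 5-fluorouridine were added together to 2,000 cells per well, incubated for 16 hr at 37 °C, then developed with ONE-Glo.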
Each line names hits and unclear results; the compound was inactive in the other large screens; ! = not confirmed by another sample. Unless noted, the call rests on the fitted dose curve; in most records, active means well fitted curve in the direction sought with a large enough effect; inconclusive means small, poorly fitted or top-dose-only effect, or another doubt; inactive means no such curve, though single readings can be large; an effect the other way counts as inactive or inconclusive.

CCCCCCC(=O)N1CCCC(c2nc(-c3cccc(OC)c3)no2)C1 (centres undefined)	IL1B secr inh -62.5, DT40 TDP1 no CPT inconclusive
CNC(=S)N(Cc1cccs1)Cc1cc2ccc(OC)cc2[nH]c1=O	DT40 TDP1 no CPT 18.4µM, TDP1 cell CPT inconclusive, ELG1 repair inh inconclusive
O=C(NC1CCCCC1)c1cc(-c2cccs2)on1	ELG1 repair inh inconclusive
COc1ccc(OC)c(Nc2nc(N)c([N+](=O)[O-])c(NCc3ccccc3)n2)c1	DT40 TDP1 no CPT inconclusive, TDP1 cell CPT inconclusive, ELG1 repair inh inconclusive (no result: IL1B secr inh)
COc1ccc(C2c3ccc4ccccc4c3Oc3ncn(CCCO)c(=N)c32)cc1 (centres undefined)	HT1080NT lethal 18µM, IL1B secr inh -69, DT40 TDP1 no CPT inconclusive, TDP1 cell CPT inconclusive, HT1080 IDH1KD tx inconclusive, ELG1 repair inh inconclusive
O=C(Nc1ccc(Cl)cc1)Nc1ccc(Br)cn1	HT1080NT lethal inconclusive, DT40 TDP1 no CPT 18.4µM, TDP1 cell CPT 18.4µM, ELG1 repair inh inconclusive
C=CCC[C@@H](Cc1ccc(F)cc1)C(=O)OC[C@@H](NC(=O)[C@H](CC=C)CC(=O)N(CCO)Cc1ccccc1)c1ccccc1	HT1080NT lethal inconclusive, IL1B secr inh -60.2, DT40 TDP1 no CPT inconclusive, TDP1 cell CPT inconclusive, HT1080 IDH1KD tx inconclusive, ELG1 repair inh inconclusive
COc1ccc(S(=O)(=O)Nc2cccc3c2O[C@H](CN(C)C(=O)Nc2ccc4c(c2)OCO4)[C@@H](C)CN([C@H](C)CO)C3=O)cc1	none
Cc1ccccc1OCC(O)CN1CCN(CCN2C(=O)c3cccc4cccc(c34)C2=O)CC1 (centres undefined)	IL1B secr inh -87.4, DT40 TDP1 no CPT inconclusive, TDP1 cell CPT inconclusive, ELG1 repair inh 23.1µM
Cc1cccc(NC(=O)C2CCCN(S(=O)(=O)c3cccs3)C2)c1C (centres undefined)	DT40 TDP1 no CPT inconclusive, TDP1 cell CPT inconclusive
CC(C)c1ccc(NC(=O)c2cnc3sc(N4CCOCC4)nn3c2=O)cc1	none (no result: HT1080NT lethal, IL1B secr inh, HT1080 IDH1KD tx, ELG1 repair inh)
COc1ccc(CC(=O)NCc2ccc3c(c2)CCN3C(=O)c2ccc(C)cc2)cc1OC	DT40 TDP1 no CPT 12µM, TDP1 cell CPT 13µM (no result: HT1080NT lethal, IL1B secr inh, HT1080 IDH1KD tx, ELG1 repair inh)
CN1CCN(C(CNC(=O)C(=O)Nc2ccc(F)cc2F)c2ccc3c(c2)OCO3)CC1 (centres undefined)	none (no result: HT1080NT lethal, IL1B secr inh, HT1080 IDH1KD tx, ELG1 repair inh)
COc1ccc(Cl)cc1NC(=S)NCCCN1CCCC1=O	ELG1 repair inh inconclusive
CCOC(=O)/C(=C/c1ccc(OC(=O)c2ccccc2)cc1)C(C)=O	DT40 TDP1 no CPT inconclusive, TDP1 cell CPT 18µM, ELG1 repair inh inconclusive
CCOC(=O)C1CCN(C(=O)CSc2n[nH]c(-c3ccc(OC)cc3)n2)CC1	TDP1 cell CPT inconclusive (no result: HT1080NT lethal, IL1B secr inh, HT1080 IDH1KD tx, ELG1 repair inh)
Cc1cc(C)c2oc(C(=O)N(Cc3ccc(F)cc3)C3CCS(=O)(=O)C3)cc(=O)c2c1 (centres undefined)	TDP1 cell CPT inconclusive
Cc1ccc(N2CCN(C(=O)c3nn(C)c4c3CS(=O)(=O)c3ccccc3-4)CC2C)cc1 (centres undefined)	DT40 TDP1 no CPT inconclusive, TDP1 cell CPT 21µM!
CCCn1c(=S)[nH]c2cc(C(=O)N3CCCC(C(=O)OCC)C3)ccc2c1=O (centres undefined)	HT1080NT lethal inconclusive, DT40 TDP1 no CPT 20.6µM, TDP1 cell CPT 14.6µM, HT1080 IDH1KD tx inconclusive
COc1ccc(C2C3=C(CC(C)(C)CC3=O)Oc3ncn(CC(C)C)c(=N)c32)cc1 (centres undefined)	IL1B secr inh -60, DT40 TDP1 no CPT inconclusive, TDP1 cell CPT inconclusive
COc1ccc(/C(N)=N/OC(=O)c2c(-c3ccccc3Cl)noc2C)cc1OC	HT1080NT lethal inconclusive, IL1B secr inh -91.5, DT40 TDP1 no CPT inconclusive, TDP1 cell CPT 20.6µM, HT1080 IDH1KD tx 16.4µM
CCc1ccccc1Nc1cc(C(=O)NC2CCC(C)CC2)c2ccccc2n1 (centres undefined)	DT40 TDP1 no CPT inconclusive, TDP1 cell CPT 11.6µM (no result: HT1080NT lethal, IL1B secr inh, HT1080 IDH1KD tx, ELG1 repair inh)
CCOC(=O)/C(=C\c1ccccc1)NC(=O)c1ccccc1	none
COC(=O)c1c(-c2cccs2)csc1NC(=O)c1ccc(C(C)C)cc1	DT40 TDP1 no CPT 15µM, TDP1 cell CPT inconclusive (no result: HT1080NT lethal, IL1B secr inh, HT1080 IDH1KD tx, ELG1 repair inh)
O=C(NCC(c1ccco1)N1CCOCC1)C1CCCCC1 (centres undefined)	none
CN1CCCC2(CCCN(Cc3nc(Cc4cccc(C(F)(F)F)c4)no3)C2)C1 (centres undefined)	IL1B secr inh -74.7, DT40 TDP1 no CPT inconclusive
O=C1CCCc2nc(N3CCN(C(c4ccccc4)c4ccccc4)CC3)ncc21	DT40 TDP1 no CPT 21µM, TDP1 cell CPT 16µM, ELG1 repair inh inconclusive
Cc1ccc(OCC(=O)Nc2ccc3nc(SCC(=O)N4CCc5ccccc54)sc3c2)cc1	none (no result: HT1080NT lethal, IL1B secr inh, HT1080 IDH1KD tx, ELG1 repair inh)
COc1cc(C(=O)NCCCN2CCCC2=O)ccc1OCc1ccc(Cl)cc1Cl	IL1B secr inh -52, DT40 TDP1 no CPT 18µM, TDP1 cell CPT 13µM, ELG1 repair inh inconclusive
O=c1c2c([N+](=O)[O-])cc([N+](=O)[O-])cc2nc2ccccn12	DT40 TDP1 no CPT inconclusive, TDP1 cell CPT inconclusive
CCN(CC)CCNc1nc2nonc2nc1NCCN(CC)CC	none
COCCn1c(=S)[nH]c2cc(C(=O)N3CCc4ccccc4C3)ccc2c1=O	none
Cc1ccccc1N1C(=O)C(Oc2ccc(Cl)cc2)C1CNC(C)(C)C (centres undefined)	IL1B secr inh -55, DT40 TDP1 no CPT inconclusive, TDP1 cell CPT inconclusive
CCOc1ccc(N(C(=O)c2snc(C(N)=O)c2N)C(C(=O)NCC2CCCO2)c2ccco2)cc1 (centres undefined)	DT40 TDP1 no CPT inconclusive, TDP1 cell CPT inconclusive
COc1ccccc1Nc1nc(N(C)c2ccccc2)nc(N)c1[N+](=O)[O-]	DT40 TDP1 no CPT inconclusive
COc1ccc(/C=C2\C(=O)NC(=S)N2C(=O)c2ccc(C)cc2)cc1	DT40 TDP1 no CPT 15µM, TDP1 cell CPT inconclusive
c1ccc2c(c1)[nH]c1c(N3CCCC3)ncnc12	DT40 TDP1 no CPT 5.2µM, TDP1 cell CPT 5.8µM, ELG1 repair inh inconclusive
CC(C)c1ccc2nc(NC(=O)C3CC3)sc2c1	IL1B secr inh -57, DT40 TDP1 no CPT inconclusive, TDP1 cell CPT inconclusive, ELG1 repair inh inconclusive
Cc1ccc(-c2nnc(SCc3ccccc3C#N)o2)cc1	DT40 TDP1 no CPT inconclusive (no result: HT1080NT lethal, IL1B secr inh, HT1080 IDH1KD tx, ELG1 repair inh)
